Reference: PubChem BioAssay
Calls of active or inactive are those of the source. Unless noted, how the calls were made is not given here.

What was measured:
[1] = anti-His antibody binders, primary screen, artefact control for SMM control protein annotation, biochemical, small-molecule microarray, 635 nm fluorescence (AID 1128); conditions: anti-His Alexa647 antibody binding, higher = more signal;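 further: score merges feature fluorescence with signal-to-noise for each printed compound spot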
[2] = tested on: Human papillomavirus type 1a E7 protein (residues 1-88); assay: HPV1a E7 small-molecule binders, primary screen, biochemical, small-molecule microarray, residues 1-88, 635 nm (AID 1129); conditions: small-molecule microarray binding, fluorescence 635 nm; higher = more signal
[3] = molecular target: Focal adhesion kinase 1 (Homo sapiens) (UniProt Q05397); assay: small-molecule microarray binders of FAK, primary screen, biochemical, 635/667 nm fluorescence, BSA, DTT (AID 1130); conditions: PTK2 binding, 635 nm fluorescence, higher = more signal;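 further: composite of spot emission at 667 nm and signal to noise over triplicate slides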
Chain of Focal adhesion kinase 1 (Homo sapiens) (Q05397 whole entry, looked up): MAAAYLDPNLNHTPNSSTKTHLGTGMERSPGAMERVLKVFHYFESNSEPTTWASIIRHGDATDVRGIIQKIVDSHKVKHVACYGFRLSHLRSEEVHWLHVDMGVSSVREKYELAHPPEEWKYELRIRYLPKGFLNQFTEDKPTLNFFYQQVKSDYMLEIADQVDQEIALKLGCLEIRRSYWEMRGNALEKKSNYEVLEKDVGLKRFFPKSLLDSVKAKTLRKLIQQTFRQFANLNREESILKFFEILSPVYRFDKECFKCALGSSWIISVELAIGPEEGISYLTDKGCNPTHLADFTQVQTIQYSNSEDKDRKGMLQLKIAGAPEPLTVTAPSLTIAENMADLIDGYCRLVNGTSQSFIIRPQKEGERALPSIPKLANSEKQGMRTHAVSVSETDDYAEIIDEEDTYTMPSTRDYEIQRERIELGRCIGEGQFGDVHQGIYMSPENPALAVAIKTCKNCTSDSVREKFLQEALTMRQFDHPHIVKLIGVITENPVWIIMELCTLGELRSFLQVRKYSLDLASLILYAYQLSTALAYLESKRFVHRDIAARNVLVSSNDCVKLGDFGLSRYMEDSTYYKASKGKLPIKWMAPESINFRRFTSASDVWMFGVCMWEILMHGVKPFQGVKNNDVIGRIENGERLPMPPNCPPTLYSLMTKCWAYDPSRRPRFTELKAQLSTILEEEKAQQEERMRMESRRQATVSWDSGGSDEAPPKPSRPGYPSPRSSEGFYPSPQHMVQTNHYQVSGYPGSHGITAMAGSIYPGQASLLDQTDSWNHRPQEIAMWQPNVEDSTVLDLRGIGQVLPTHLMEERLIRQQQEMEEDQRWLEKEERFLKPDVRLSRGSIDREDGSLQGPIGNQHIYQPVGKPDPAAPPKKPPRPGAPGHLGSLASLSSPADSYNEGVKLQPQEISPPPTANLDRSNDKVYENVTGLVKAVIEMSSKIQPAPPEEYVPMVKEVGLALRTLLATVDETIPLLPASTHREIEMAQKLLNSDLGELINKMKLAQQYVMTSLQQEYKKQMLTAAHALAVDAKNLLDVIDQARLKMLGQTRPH

[4] = tested on: Fibrinogen (Alexa647-labelled); assay: fibrinogen binders on compound microarrays, profiling panel, artefact control for SMM control-protein annotation, biochemical, small-molecule microarray, 635/667 nm fluorescence (AID 1131); conditions: fibrinogen-A647 binding fluorescence, higher = more signal;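 further: z-score merges 667 nm fluorescence with per-spot signal-to-noise over triplicate slides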
[5] = molecular target: Follistatin (Homo sapiens) (UniProt P19883); assay: follistatin binders on small-molecule microarrays, primary screen, biochemical, small-molecule microarray, 635/667 nm fluorescence (AID 1132); conditions: FST binding, 635 nm fluorescence, higher = more signal
Chain of Follistatin (Homo sapiens) (P19883 whole entry, looked up): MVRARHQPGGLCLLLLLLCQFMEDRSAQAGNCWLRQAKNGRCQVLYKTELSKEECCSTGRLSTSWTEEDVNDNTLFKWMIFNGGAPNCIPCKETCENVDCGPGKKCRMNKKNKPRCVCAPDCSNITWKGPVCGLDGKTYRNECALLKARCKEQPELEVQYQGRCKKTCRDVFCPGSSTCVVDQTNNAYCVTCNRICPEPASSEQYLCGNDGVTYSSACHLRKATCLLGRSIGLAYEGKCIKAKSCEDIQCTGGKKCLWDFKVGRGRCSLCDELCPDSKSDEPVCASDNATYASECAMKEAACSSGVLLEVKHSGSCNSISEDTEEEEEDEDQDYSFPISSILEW

[6] = molecular target: Fibroblast growth factor 2 (Homo sapiens) (UniProt P09038); assay: FGF2 binders on small-molecule microarrays, primary screen, biochemical, small-molecule microarray, 635/667 nm fluorescence (AID 1133); conditions: small-molecule microarray binding, FGF2, fluorescence 635/667; higher = more signal
Chain of Fibroblast growth factor 2 (Homo sapiens) (P09038 whole entry, looked up): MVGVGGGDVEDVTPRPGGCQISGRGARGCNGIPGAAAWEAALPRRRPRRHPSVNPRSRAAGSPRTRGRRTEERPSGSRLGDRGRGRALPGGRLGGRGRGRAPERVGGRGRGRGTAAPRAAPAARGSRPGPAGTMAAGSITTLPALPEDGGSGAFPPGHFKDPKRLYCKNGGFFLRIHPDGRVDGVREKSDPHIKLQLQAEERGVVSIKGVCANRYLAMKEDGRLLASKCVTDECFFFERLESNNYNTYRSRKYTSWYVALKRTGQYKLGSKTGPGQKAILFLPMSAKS

[7] = mitochondrial membrane potential change in A549 cells, profiling panel, cell-based, JC-1 fluorescence, basal, 24 h, 100 nL (AID 1138); conditions: higher = more signal;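 further: A549 lung adenocarcinoma cells under basal conditions with no added stimulus; test concentration not given here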
[8] = tested on: Lefty1; assay: Lefty1 binders on small-molecule microarrays, primary screen, biochemical, small-molecule microarray, 635/667 nm fluorescence (AID 1139); conditions: small-molecule microarray binding, fluorescence 635/667; higher = more signal
[9] = tested on: wheat germ agglutinin (Triticum aestivum), Alexa647-labelled; assay: wheat germ agglutinin binders on compound microarrays, profiling panel, artefact control for SMM control-protein annotation, biochemical, small-molecule microarray, 635/667 nm fluorescence (AID 1140); conditions: WGA-A647 binding, 635 nm fluorescence, higher = more signal;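 further: score merges 667 nm feature emission with signal to noise over triplicate slides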
[10] = molecular target: Luciferin 4-monooxygenase (Photinus pyralis) (UniProt P08659); assay: firefly luciferase enzyme inhibitors, primary screen, biochemical, luminescence, purified enzyme, 2006 set (AID 1141); conditions: SteadyGlo luminescence, 30 min, higher = more signal, called active from +8 up or from −8 down;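 further: cell-free assay with purified firefly luciferase at 100 ng per well in PBS; test concentration not given here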
Chain of Luciferin 4-monooxygenase (Photinus pyralis) (P08659 whole entry, looked up): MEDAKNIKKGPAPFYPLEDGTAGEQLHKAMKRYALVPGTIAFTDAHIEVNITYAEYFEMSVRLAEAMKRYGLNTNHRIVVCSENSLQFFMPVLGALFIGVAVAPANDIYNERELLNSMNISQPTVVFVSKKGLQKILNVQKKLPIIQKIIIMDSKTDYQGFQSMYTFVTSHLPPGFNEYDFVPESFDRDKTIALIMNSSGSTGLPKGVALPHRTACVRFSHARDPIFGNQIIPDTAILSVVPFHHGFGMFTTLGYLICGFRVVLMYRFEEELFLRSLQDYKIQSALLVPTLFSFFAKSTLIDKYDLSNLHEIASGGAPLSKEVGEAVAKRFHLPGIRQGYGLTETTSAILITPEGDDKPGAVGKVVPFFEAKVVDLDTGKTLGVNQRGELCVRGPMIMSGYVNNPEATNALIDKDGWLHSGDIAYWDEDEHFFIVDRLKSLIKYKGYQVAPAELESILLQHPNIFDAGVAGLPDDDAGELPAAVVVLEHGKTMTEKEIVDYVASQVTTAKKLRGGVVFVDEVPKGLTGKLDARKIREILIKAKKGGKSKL

[11] = tested on: Wnt5a (protein binding on small-molecule microarray); assay: Wnt5a binders on small-molecule microarray, primary screen, biophysical, 635/667 nm fluorescence (AID 1142); conditions: 635 nm fluorescence, higher = more signal;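 further: fluorescence read at 667 nm with signal to noise per printed feature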
[12] = cell viability in Huh7 cells, primary screen, cytotoxicity control for HCV replication inhibitor project, CellTiter-Glo luminescence, basal, 48 h (AID 1143); conditions: Huh7 HCV replicon, higher = more signal, called active from +8 up or from −8 down;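 further: Huh7 hepatoma cells carrying a hepatitis C replication reporter with no stimulus; test concentration not given here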
[13] = P. aeruginosa biofilm formation inhibitors, primary screen, PAO1 strain, BacTiter-Glo luminescence, LB-PBS (AID 1144); conditions: 12 h, higher = more signal
[14] = CREB reporter modulators without forskolin, primary screen, cell-based, PC12, CRE-LacZ reporter, unstimulated (AID 1145); conditions: no forskolin, luminescence, 4.5 h, higher = more signal, called active from +8 up or from −8 down
[15] = CREB reporter modulators under forskolin, primary screen, cell-based, PC12, CRE-LacZ reporter, forskolin-stimulated (AID 1146); conditions: luminescence, 4.5 h, higher = more signal, called active from +8 up or from −8 down;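 further: PC12 cells with 6xCRE LacZ reporter stimulated by forskolin 10 µM; beta-galactosidase reporter signal reflecting CREB driven transcription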
[16] = molecular target: Streptavidin (Streptomyces avidinii) (UniProt P22629); assay: streptavidin binders on small-molecule microarray, primary screen, artefact control for SMM compound annotation, biophysical, 635/667 nm fluorescence (AID 1147); conditions: streptavidin binding, higher = more signal;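 further: signal reflects streptavidin binding to arrayed compounds as a control protein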
Chain of Streptavidin (Streptomyces avidinii) (P22629 whole entry, looked up): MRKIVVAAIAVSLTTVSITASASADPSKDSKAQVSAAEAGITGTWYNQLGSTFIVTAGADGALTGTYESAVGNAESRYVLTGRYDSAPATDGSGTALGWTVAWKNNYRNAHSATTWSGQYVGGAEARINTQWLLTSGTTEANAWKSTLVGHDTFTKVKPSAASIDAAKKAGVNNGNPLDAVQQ

[17] = small-molecule binders of probe aInhba, primary screen, biochemical, small-molecule microarray, 635/667 nm fluorescence (AID 1148); conditions: higher = more signal;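 further: score merges 667nm spot fluorescence with signal-to-noise for antibody binding to printed compounds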
[18] = molecular target: Torsin-1A (Homo sapiens) (UniProt O14656); assay: torsin A binders from cell lysate, primary screen, small-molecule microarray, wild-type, 635/667 nm (AID 1149); conditions: COS7 hTOR1A-WT lysate, 635 nm fluorescence, higher = more signal
Chain of Torsin-1A (Homo sapiens) (O14656 whole entry, looked up): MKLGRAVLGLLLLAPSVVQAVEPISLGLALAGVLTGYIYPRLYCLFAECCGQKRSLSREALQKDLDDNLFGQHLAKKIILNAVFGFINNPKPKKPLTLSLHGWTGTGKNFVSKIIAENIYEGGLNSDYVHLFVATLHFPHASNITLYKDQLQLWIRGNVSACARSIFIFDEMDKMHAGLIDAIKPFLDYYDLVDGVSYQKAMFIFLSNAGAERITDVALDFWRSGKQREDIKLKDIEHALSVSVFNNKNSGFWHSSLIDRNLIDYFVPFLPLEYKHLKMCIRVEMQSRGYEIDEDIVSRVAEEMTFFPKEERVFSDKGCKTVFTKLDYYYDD

[19] = molecular target: Torsin-1A (Homo sapiens) (UniProt O14656); assay: small-molecule binders of mutant TOR1A in lysate, primary screen, cell lysate, small-molecule microarray, COS7 lysate, 635/667 nm fluorescence (AID 1150); conditions: COS7 hTOR1A mutant lysate, 635 nm fluorescence, higher = more signal;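 further: score pools 667 nm emission and signal to noise measuring lysate protein binding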
[20] = tested on: Sonic hedgehog protein (Shh); assay: small-molecule binders of Shh protein, primary screen, biochemical, small-molecule microarray, 635/667 nm fluorescence (AID 1151); conditions: small-molecule microarray binding, 635 nm fluorescence; higher = more signal;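 further: Shh protein binding to compounds spotted on small-molecule microarray slides; score combines spot fluorescence intensity with signal-to-noise across triplicate slides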

CN(C)C(=O)[C@]1(CCS(=O)(=O)c2ccccc2)N=C(c2ccc(OCCCO)cc2)O[C@@H]1c1ccccc1N=[N+]=[N-]
composite z-score [1]: 1.21
composite z-score [2]: 1.27
composite z-score [3]: 1.46
composite z-score [4]: 1.02
composite z-score [5]: 1.44
composite z-score [6]: 0.943
z-score [7]: 1.08
composite z-score [8]: 0.762
composite z-score [9]: 0.941
z-score [10]: -12.3 (active)
composite z-score [11]: 0.758
z-score [12]: -2.79 (inactive)
z-score [13]: 0.0474 (inactive)
z-score [14]: 1.92 (inactive)
z-score [15]: -0.977 (inactive)
composite z-score [16]: 2.06
composite z-score [17]: 0.246
composite z-score [18]: 1.42
composite z-score [19]: 1.78
composite z-score [20]: 0.605

COCCCNC(=O)[C@@]1(Cc2ccccc2N=[N+]=[N-])COC(c2ccc(OCCCO)cc2)=N1
composite z-score [1]: 1.47
composite z-score [2]: 1.22
composite z-score [3]: 0.614
composite z-score [4]: 0.967
composite z-score [5]: 0.773
composite z-score [6]: -0.186
z-score [7]: 0.961
composite z-score [8]: -0.351
composite z-score [9]: 0.976
z-score [10]: -2.1 (inactive)
composite z-score [11]: 0.926
z-score [12]: -1.63 (inactive)
z-score [13]: 0.53 (inactive)
z-score [14]: -0.641 (inactive)
z-score [15]: -0.849 (inactive)
composite z-score [16]: 1.63
composite z-score [17]: 0.0184
composite z-score [18]: 0.308
composite z-score [19]: 0.614
composite z-score [20]: -0.676

C=CCNC(=O)[C@H]1[C@@H]2C(=O)O[C@@H](c3ccccc3)[C@@H](c3ccccc3)N2[C@@H](c2ccc(O)cc2)[C@]12C(=O)Nc1ccc(C#CC3(O)CCCCCC3)cc12
composite z-score [1]: 2.76
composite z-score [2]: 0.277
composite z-score [3]: 0.201
composite z-score [4]: 0.481
composite z-score [5]: 1.16
composite z-score [6]: 0.267
z-score [7]: -1.22
composite z-score [8]: -0.15
composite z-score [9]: 0.0932
z-score [10]: 0.452 (inactive)
composite z-score [11]: -0.0118
z-score [12]: -1.11 (inactive)
z-score [13]: -1.06 (inactive)
z-score [14]: -0.0246 (inactive)
z-score [15]: -0.301 (inactive)
composite z-score [16]: 0.163
composite z-score [17]: 0.0899
composite z-score [18]: 0.935
composite z-score [19]: 1.89
composite z-score [20]: 1.13

CC(C)(C)OC(=O)CC[C@]1(C(=O)NCC(O)CO)N=C(c2ccc(OCCCO)cc2)O[C@H]1c1ccccc1 (stereo not given in full)
composite z-score [1]: 0.872
composite z-score [2]: 0.937
composite z-score [3]: -0.216
composite z-score [4]: 0.118
composite z-score [5]: -0.786
composite z-score [6]: -0.494
z-score [7]: 0.0908
composite z-score [8]: -1.71
composite z-score [9]: 0.94
z-score [10]: -1 (inactive)
composite z-score [11]: 0.167
z-score [12]: -4.48 (inactive)
z-score [13]: -1.56 (inactive)
z-score [14]: -0.356 (inactive)
z-score [15]: -0.729 (inactive)
composite z-score [16]: 0.291
composite z-score [17]: 0.0391
composite z-score [18]: 0.709
composite z-score [19]: 1.6
composite z-score [20]: -1.56

CC(C)C(=C=CC[C@H](O)c1cccc(OCCO)c1)C[C@H](O)c1cc(Cl)cc(Cl)c1O
composite z-score [1]: -0.397
composite z-score [2]: 0.637
composite z-score [3]: 0.295
composite z-score [4]: 0.713
composite z-score [5]: 1.31
composite z-score [6]: 0.484
z-score [7]: 0.487
composite z-score [8]: 1.3
composite z-score [9]: 0.628
z-score [10]: -0.316 (inactive)
composite z-score [11]: 0.255
z-score [12]: -0.254 (inactive)
z-score [13]: -1.02 (inactive)
z-score [14]: 5.53 (inactive)
z-score [15]: 0.813 (inactive)
composite z-score [16]: 0.092
composite z-score [17]: -0.116
composite z-score [18]: 0.605
composite z-score [19]: -0.356
composite z-score [20]: 1.95

COC(=O)c1c(CC[C@@H](CO)NC(=O)N2CCC[C@H]2Cn2cc(Cc3ccccc3)nn2)oc(C(C)=O)c1C(=O)OC
composite z-score [1]: -0.0636
composite z-score [2]: 0.485
composite z-score [3]: 0.397
composite z-score [4]: -0.522
composite z-score [5]: 0.613
composite z-score [6]: 0.147
z-score [7]: -0.58
composite z-score [8]: 0.824
composite z-score [9]: 0.541
z-score [10]: 1.15 (inactive)
composite z-score [11]: -0.0725
z-score [12]: -0.393 (inactive)
z-score [13]: 0.726 (inactive)
z-score [14]: -0.244 (inactive)
z-score [15]: -0.152 (inactive)
composite z-score [16]: -0.114
composite z-score [17]: -0.0736
composite z-score [18]: -0.0521
composite z-score [19]: 0.398
composite z-score [20]: 1.84

[N-]=[N+]=NCc1ccccc1[C@H]1OC(c2ccc(OCCCO)cc2)=N[C@@]1(CCS(=O)(=O)c1ccccc1)C(=O)N1CCCCC1
composite z-score [1]: 2.98
composite z-score [2]: 1.23
composite z-score [3]: 1.12
composite z-score [4]: 1.02
composite z-score [5]: 1.1
composite z-score [6]: 0.227
z-score [7]: -1.16
composite z-score [8]: 0.53
composite z-score [9]: 1.44
z-score [10]: -0.844 (inactive)
composite z-score [11]: 0.526
z-score [12]: -1.56 (inactive)
z-score [13]: -0.705 (inactive)
z-score [14]: 0.0219 (inactive)
z-score [15]: -0.709 (inactive)
composite z-score [16]: 1.72
composite z-score [17]: 0.211
composite z-score [18]: 0.827
composite z-score [19]: 1.28
composite z-score [20]: 0.155

[N-]=[N+]=NCc1ccccc1C[C@]1(C(N)=O)N=C(c2ccc(OCCCO)cc2)O[C@H]1c1ccccc1
composite z-score [1]: 0.409
composite z-score [2]: 1.21
composite z-score [3]: 0.196
composite z-score [4]: 0.496
composite z-score [5]: 1.31
composite z-score [6]: -0.653
z-score [7]: 0.658
composite z-score [8]: -0.625
composite z-score [9]: 1.14
z-score [10]: 0.856 (inactive)
composite z-score [11]: 0.0841
z-score [12]: -3.8 (inactive)
z-score [13]: -1.02 (inactive)
z-score [14]: 0.101 (inactive)
z-score [15]: 0.0159 (inactive)
composite z-score [16]: 0.363
composite z-score [17]: 0.0227
composite z-score [18]: 0.851
composite z-score [19]: 0.885
composite z-score [20]: -1.23

COC(=O)[C@@]1(Cc2ccc(F)cc2)[C@H]2c3cc(C(=O)N4CCCC4)n(CCN4CNCC4=O)c3C[C@H]2CN1C(=O)c1ccccc1
composite z-score [1]: 2.44
composite z-score [2]: 1.24
composite z-score [3]: 0.922
composite z-score [4]: 1
composite z-score [5]: -0.0189
composite z-score [6]: -0.841
z-score [7]: -1.6
composite z-score [8]: -0.0252
composite z-score [9]: 1.01
z-score [10]: 2.51 (inactive)
composite z-score [11]: 0.289
z-score [12]: -1.11 (inactive)
z-score [13]: -0.917 (inactive)
z-score [14]: 0.39 (inactive)
z-score [15]: -1.08 (inactive)
composite z-score [16]: 1.04
composite z-score [17]: 0.179
composite z-score [18]: 1.51
composite z-score [19]: 1.77
composite z-score [20]: -0.164

O=C1C[C@@](C(=O)NCCN2CCOCC2)(c2ccc([N+](=O)[O-])cc2)[C@@H](c2ccc(CO)cc2I)N1C1CCCCC1
composite z-score [1]: 1.27
composite z-score [2]: 1.24
composite z-score [3]: 0.211
composite z-score [4]: -0.415
composite z-score [5]: 1.15
composite z-score [6]: 0.94
z-score [7]: 1.8
composite z-score [8]: 0.992
composite z-score [9]: 0.308
z-score [10]: 1.35 (inactive)
composite z-score [11]: 0.642
z-score [12]: -4.95 (inactive)
z-score [13]: -1.36 (inactive)
z-score [14]: 0.0279 (inactive)
z-score [15]: -1.11 (inactive)
composite z-score [16]: -0.0491
composite z-score [17]: -0.0468
composite z-score [18]: -0.308
composite z-score [19]: 0.896
composite z-score [20]: 1.92
